Data as given in PubChem BioAssay AID1159506 (National Center for Advancing Translational Sciences (NCATS), 2015).
In all, about 59,000 sequences were measured (the read-out: median about -0.00055, lowest 2% from about -2 on). The entries come from a sample that favours the lowest values as a whole.

Assay: Identification of proteins required for the processing of the EWS-FLI1 nascent transcript;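 further: robust z of luciferase light less the median z of siRNAs with the same seed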
Conditions: TC32 Ewing sarcoma NR0B1-luc vs CMV-luc (EWS-FLI1 target promoter against control promoter), 48 h; screened at 20 nM (by protocol)
Method in brief: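 TC32 Ewing sarcoma cells carrying NR0B1-promoter or CMV-promoter luciferase reporters were reverse-transfected with single siRNAs at 20 nM, three per gene genome-wide. Luminescence was read after 48 h and normalized to non-targeting controls.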

**Q.** For AAAUAUAUAGGGCAUCCAG against PLEKHM1P1, which seed-corrected z-score is on record?
**A.** 0.174

**Q.** For UAACUAGUUUUCUUGUCCC against CARD6, which seed-corrected z-score is on record?
**A.** 0.329

**Q.** With UGUCUUGUAGAUUUCCACC against TATDN1 as the sequence, how does the seed-corrected z-score read?
**A.** -0.0339

**Q.** For UCUGGUACUCAGAAGGUCC against COPS5, which seed-corrected z-score is on record?
**A.** 1.12

**Q.** With UAAAGGUCAAGCAGUCAGU against PVRL4 as the sequence, how does the seed-corrected z-score read?
**A.** 0.651

**Q.** Which seed-corrected z-score does the source give for UUUGCUCUCAUUCUCCGCA against SF3B5 here?
**A.** -3.03

**Q.** For AGAAGUUUUUGCUCUGUCC against DYRK4, which seed-corrected z-score is on record?
**A.** 0.321

**Q.** With UGUUGACUCACUGUAGGCU against LOC729683 as the sequence, how does the seed-corrected z-score read?
**A.** 0.842

**Q.** With AAACUGUGAAGCGUAAGUG against FAM188B as the sequence, how does the seed-corrected z-score read?
**A.** -4.34

**Q.** Which seed-corrected z-score does the source give for UUCUUGAACUGUCUAAACC against CERKL here?
**A.** 0.919

**Q.** Which seed-corrected z-score does the source give for UUUCUUAGGGAACCAGUUG against TAGLN2 here?
**A.** -0.282

**Q.** With UCAGCAACAACGGAUAUCG against PLEKHG7 as the sequence, how does the seed-corrected z-score read?
**A.** -0.178

**Q.** For UUCCAGUUGAGUGGUGUCC against SLA2, which seed-corrected z-score is on record?
**A.** -2.67

**Q.** With UCCUUGUACACGGCCAGCU against PCED1CP as the sequence, how does the seed-corrected z-score read?
**A.** 0.3

**Q.** For UGGGAUACCCUCCUUGUCU against UBA52, which seed-corrected z-score is on record?
**A.** -2.1

**Q.** Which seed-corrected z-score does the source give for UUUGAUACAGUAUCUACAG against DVL1 here?
**A.** 0.326

**Q.** With ACUGCUUACACUCACAUGG against ZNF490 as the sequence, how does the seed-corrected z-score read?
**A.** -4.22

**Q.** For UUACGUUCAGAGUCUAUCG against C17orf75, which seed-corrected z-score is on record?
**A.** 0.0852

**Q.** With AACGAUGAUAGAAUUUACG against CLEC16A as the sequence, how does the seed-corrected z-score read?
**A.** -2.32

**Q.** With UAUUGUUAAGGACUUUAAC against DNAJB6 as the sequence, how does the seed-corrected z-score read?
**A.** 0.648

**Q.** For AUUCUUACCACAACUAUCC against SRP14, which seed-corrected z-score is on record?
**A.** -0.807

**Q.** Which seed-corrected z-score does the source give for UAUCGGAAAGAUAGCCUGG against PTPN3 here?
**A.** 0.486

**Q.** For AACCGAGUCAGAAUGGUGC against SDC1, which seed-corrected z-score is on record?
**A.** 0.384

**Q.** For UACAUCCUCAUUAUAGGUU against ZNRF2, which seed-corrected z-score is on record?
**A.** -0.243

**Q.** With AAGGUUGCUCGUUCUAUGG against CASP5 as the sequence, how does the seed-corrected z-score read?
**A.** -2.33

**Q.** Which seed-corrected z-score does the source give for UUGCGAACAUUGCCUGUGC against MEP1A here?
**A.** 0.216

**Q.** For UGCAUGCUCAUUAAGUUCC against TUBE1, which seed-corrected z-score is on record?
**A.** -0.26

**Q.** With UUUCAUUGAAGCGGAAGCG against CRYGD as the sequence, how does the seed-corrected z-score read?
**A.** 0.834

**Q.** Which seed-corrected z-score does the source give for UUUCAAUCCUUCCUCCUUA against IFNA7 here?
**A.** -0.487

**Q.** Which seed-corrected z-score does the source give for UCCAAGGUCAGUGUGAUCC against ZDHHC23 here?
**A.** 0.574

**Q.** Which seed-corrected z-score does the source give for UGUAAUACCUGAAUCGGUG against PRKRA here?
**A.** -0.234

**Q.** With UAAGUGAUUGGAGGUAAAG against LOC727775 as the sequence, how does the seed-corrected z-score read?
**A.** 0.67

**Q.** For UAGCUGUGUGGAUCAGUGC against LOC642502, which seed-corrected z-score is on record?
**A.** -2.62

**Q.** With UUCUUUGAUAGACUUCACC against FTMT as the sequence, how does the seed-corrected z-score read?
**A.** 0.658

**Q.** For UGUAGUACGCUCUUGUUCU against GOLGA8EP, which seed-corrected z-score is on record?
**A.** -0.41

**Q.** Which seed-corrected z-score does the source give for AUAGGUACCAGGUAUGAGC against FOXM1 here?
**A.** 0.087

**Q.** With AAACGAAAAAUGAACACUC against POU3F1 as the sequence, how does the seed-corrected z-score read?
**A.** 0.371

**Q.** With AAAUGUGCUCAAACUGUCU against ARL14 as the sequence, how does the seed-corrected z-score read?
**A.** -0.125

**Q.** For AACCGUUUCAUAAACUCCC against MCMBP, which seed-corrected z-score is on record?
**A.** 0.188

**Q.** For UUGGGUCCGAGGAACAACU against ZNF469, which seed-corrected z-score is on record?
**A.** 0.678

**Q.** With UAAGCGAAUAGGAUGCGCU against YWHAEP5 as the sequence, how does the seed-corrected z-score read?
**A.** -1.53

**Q.** With UACUGAGAUAGUCAAAUUC against CYB5D1 as the sequence, how does the seed-corrected z-score read?
**A.** -0.0466

**Q.** With UAUAUGUCCGGGCGUGUUC against MAPK11 as the sequence, how does the seed-corrected z-score read?
**A.** 0.187

**Q.** Which seed-corrected z-score does the source give for UUAACUUUCUCGAUAGAAC against SLC45A2 here?
**A.** 0.853

**Q.** With UACCGGGAUACAUGCAUGC against KIAA1551 as the sequence, how does the seed-corrected z-score read?
**A.** -2.73

**Q.** Which seed-corrected z-score does the source give for UUUAUCCCGAAGGAGGUUC against CAB39L here?
**A.** -2.55

**Q.** For UAAUUGACCUGUACGCUCG against GATM, which seed-corrected z-score is on record?
**A.** 0.156

**Q.** For UCCAAAUUUGAGUACAUCC against SNIP1, which seed-corrected z-score is on record?
**A.** 0.505

**Q.** For AUAUGUGCAGUCUUCUCCC against LINC00200, which seed-corrected z-score is on record?
**A.** -0.44

**Q.** With UCUAAUCCAAGUUCUACUG against AKAP5 as the sequence, how does the seed-corrected z-score read?
**A.** -0.304

**Q.** With UCUGCUUUGCAAAUAGCCG against SRD5A1 as the sequence, how does the seed-corrected z-score read?
**A.** -3.07

**Q.** Which seed-corrected z-score does the source give for AAAGGGAUGCUCCAAGCGC against NME3 here?
**A.** 0.482

**Q.** For UCUCUGAAGAGUACAGGAG against PTOV1, which seed-corrected z-score is on record?
**A.** 0.398

**Q.** With UAUCAGACAAUUCAUCCGG against LONRF2 as the sequence, how does the seed-corrected z-score read?
**A.** -0.662

**Q.** With AUUUUGUCACUGGAAAGGC against OIP5 as the sequence, how does the seed-corrected z-score read?
**A.** 0.784

**Q.** With UUCAUCAAAUUGGACAUCU against ATP6V1E1 as the sequence, how does the seed-corrected z-score read?
**A.** -0.95

**Q.** Which seed-corrected z-score does the source give for AAACUCAAAAUCCCGUUGC against ZC3H10 here?
**A.** 0.108

**Q.** Which seed-corrected z-score does the source give for UCUGAGUCCUCUGUAACCU against MZF1 here?
**A.** -2.17

**Q.** With UCUUCUUUAUGUACCACCG against CDC37L1 as the sequence, how does the seed-corrected z-score read?
**A.** 0.00159

**Q.** Which seed-corrected z-score does the source give for UGACGUACCUAUCCACUGC against MC5R here?
**A.** -0.731

**Q.** Which seed-corrected z-score does the source give for UUUGUCAGAAAACGCAUCC against GPR149 here?
**A.** -2.76

**Q.** Which seed-corrected z-score does the source give for AACCGUUCAUCCUUCGUGC against KLHL6 here?
**A.** -0.163

**Q.** Which seed-corrected z-score does the source give for UGAGUUUCGCGCUCUCUCC against SLC17A7 here?
**A.** -2.93

**Q.** With UUACUGGGAAUAGCACUGC against ITGA5 as the sequence, how does the seed-corrected z-score read?
**A.** 0.318

**Q.** With AACACUAUUUAGCUCAUUC against TARBP1 as the sequence, how does the seed-corrected z-score read?
**A.** 0.0464

**Q.** With AAUCCUCUUAUGAAUAACG against ZNF331 as the sequence, how does the seed-corrected z-score read?
**A.** -0.158
